Screens deposited in PubChem by National Center for Advancing Translational Sciences (NCATS).
Sampled rows, rich in hits. Any-hit rate of the full collection: about 1.9%.
Abeta yeast res: qHTS for compounds that reverse cellular toxicity of Amyloid beta (A-beta) peptide in yeast: Primary Screen; yeast expressing A-beta42, growth rescue, OD600, 48 h; response scale: 0% DMSO, 100% iron-clioquinol control; Potency, µM (highest dose often 46.1 µM), usual class: activators; 0.063% of 410,000 active; also: potency is read from the fitted curve at half-maximal effect; nearly all actives have a fitted effect of over 55% in size
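Yeast growth medium received pinned compounds, then yeast cells expressing toxic A-beta were added; plates incubated at 30 C for 48 hr. Growth read as absorbance at 600 nm, normalized to DMSO and equimolar FeCl3 plus clioquinol controls.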
FUS yeast rescue: qHTS for Suppressors of FUS Proteinopathy: Primary screen using FUS-linked yeast assay | S. cerevisiae FUS-expressing, growth rescue, OD600, 24 h | Potency, µM (series often up to 76.6 µM), actives largely listed as activators | 0.24% of 390,000 active | AID 1347120, 2019;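 also: potency is read from the fitted curve at half-maximal effect; plate controls were DMSO vehicle for no effect and reference control for full effect; nearly all actives have a fitted effect of over 55% in size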
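Quantitative HTS measuring growth restoration of FUS-toxic yeast. Galactose-induced cells (OD 0.005) were exposed 24hr at 30C to compounds at several concentrations, then absorbance at 600 nm was recorded.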
aSyn yeast inh: qHTS of alpha-syn Inhibitors; Yeast expressing alpha-synuclein, growth rescue, BacTiter-Glo, 24 h; Potency, µM (titrated, usually from 46.1 µM), inactives show at the top dose growth rescue (activation), most hits filed as activators; 0.14% of 370,000 active; AID 652106, 2013; also: potency is read from the fitted curve at half-maximal effect; % of control where 0% means no effect; nearly all actives have a fitted effect of over 65% in size
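Rescue of yeast growth: cells expressing toxic alpha-synuclein, induced in galactose at OD600 0.02, incubated with compound 24 h at 30 C. ATP luminescence quantified growth; inhibitors of toxicity appear as activators.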
PTHR1 agonist: qHTS for PTHR1 Agonists: Primary Screen. HEK293 GP2 PTHR1 cells, GloSensor cAMP luminescence, 1 h. Potency, µM (titrated, usually from 115 µM), inactives show at the top dose activation, actives largely listed as activators. 0.075% of 410,000 active. AID 743266, 2014; also: potency is read from the fitted curve at half-maximal effect; nearly all actives have a fitted effect of over 55% in size
Target sequence (Q03431 whole entry, looked up): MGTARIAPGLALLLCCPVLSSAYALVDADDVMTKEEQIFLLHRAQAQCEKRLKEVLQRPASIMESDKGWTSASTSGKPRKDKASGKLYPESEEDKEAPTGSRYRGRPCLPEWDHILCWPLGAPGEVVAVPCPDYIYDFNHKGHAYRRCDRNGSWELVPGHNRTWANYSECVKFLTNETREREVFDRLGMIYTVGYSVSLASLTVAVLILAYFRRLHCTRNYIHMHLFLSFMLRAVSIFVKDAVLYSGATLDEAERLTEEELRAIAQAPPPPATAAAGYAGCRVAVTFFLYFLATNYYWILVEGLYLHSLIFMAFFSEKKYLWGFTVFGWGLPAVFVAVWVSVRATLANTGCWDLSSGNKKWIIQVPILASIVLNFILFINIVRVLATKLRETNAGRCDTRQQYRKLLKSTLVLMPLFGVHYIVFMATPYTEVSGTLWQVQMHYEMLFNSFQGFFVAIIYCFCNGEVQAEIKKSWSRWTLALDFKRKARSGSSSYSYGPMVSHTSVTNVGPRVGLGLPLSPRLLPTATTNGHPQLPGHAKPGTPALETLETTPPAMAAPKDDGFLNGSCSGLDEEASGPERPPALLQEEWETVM
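HEK-293-derived GP2 cells expressing PTHR1 and a GloSensor cAMP reporter, 3,000/well, plated overnight, given luciferin plus IBMX (each 0.5 mM as added) for 1 h at 37 °C, then compound for 1 h at 37 °C. Luminescence was read after 15 min at room temperature.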
LDHA inh: qHTS assay for inhibitors of human lactate dehydrogenase | L-lactate dehydrogenase A chain (Homo sapiens), P00338 | activity change, % (values are at about 110 or 230 µM) | purified LDHA, NADH/diaphorase-resazurin fluorescence; hits give low values | 0.15% of 480,000 active; in the data active = activity change below about -30%; inconclusive = mostly about -25% to -30%;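 also: plate controls were DMSO wells for no effect and wells without enzyme for full effect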
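LDH5 2 nM; NADH 0.06 mM, pyruvate 0.2 mM; 200 mM Tris pH 7.4, EDTA, Tween-20; 5 min RT. Detection: diaphorase 0.133 mg/mL + resazurin 37 µM, fluorescence ex540/em590 at 0 and 20 min; normalized to enzyme-free and DMSO wells.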
TDP-43 yeast inh: qHTS of TDP-43 Inhibitors; Potency, µM (titrated, usually from 46.1 µM), for the others: top-dose growth rescue (activation), most hits filed as activators; AID 652104, 2013; TDP-43 expressing yeast growth rescue, BacTiter-Glo, 24 h; 1.8% of 410,000 active; also: potency is read from the fitted curve at half-maximal effect; % of control where 0% means no effect; nearly all actives have a fitted effect of over 50% in size
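Yeast expressing TDP-43 (pregrown in raffinose, seeded at OD600=0.02 in galactose medium) exposed to compounds 24 hr at 30 deg C. Growth read by BacTiter-Glo luminescence; rescue of toxicity appears as increased signal.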
* hit, by the source's call; i = inactive; ? = inconclusive; . = no result shown; [ ] = another dose, or the depositor's remark. Unless noted, calls follow the shape of the dose curve; as a rule, active = well fitted curve in the direction sought with a large enough effect; inconclusive = small, poorly fitted or top-dose-only effect, or another doubt; inactive = no such curve, though single readings can be large; an effect the other way counts as inactive or inconclusive.

SMILES	Abeta yeast res	FUS yeast rescue	aSyn yeast inh	PTHR1 agonist	LDHA inh	TDP-43 yeast inh
CCOC(=O)N1CCN(C(=O)CN(c2cc(Cl)ccc2Cl)S(C)(=O)=O)CC1	.	.	.	.	9	.
CCOCCCNc1oc(COc2ccc(F)cc2)nc1C#N	.	.	.	.	8	.
COc1ccc(-c2nc(CCNC(=O)c3c(F)cccc3Cl)cs2)cc1	i	i	.	-9%	-11	18µM*
Cc1nn(-c2ccccc2)c2c1N(CCCC(=O)NCc1ccc(Cl)cc1)C(=O)CS2	i	?	.	-6%	1	20µM*
C#CCOCCOCCOCCNc1nc(N2CCN(C(=O)CCCCCCCCCCNC(=O)Cn3cc(C[C@@H](C)O)nn3)CC2)nc(N2CCN(C(=O)CCCCCCCCCCNC(=O)[C@@H](CCSC)n3cc(CCO)nn3)CC2)n1	i	4µM*	-1%	20%	0	8%
COc1cccc(NC(=O)N2CCc3nc(Nc4cc(Cl)cc(Cl)c4)ncc3C2)c1	?	28µM*	?	-24%	0	16µM*
COc1ccc(N2CCN(C(C)C(=O)N3CCCC3)CC2)cc1 (stereo not given)	i	i	1%	-1%	-38*	-10%
CN1/C(=C/C(=S)NC(=O)C2(C)CC2(Cl)Cl)C(C)(C)c2ccccc21 (stereo not given)	10µM*	?	-7%	-31%	-5	-11%[1.82 µM]
COc1ccc(C(=O)NC(=S)NNC(=O)[C@H]2C[C@@H]2c2ccccc2)cc1OC	?	i	18µM*	-9%	-2	28%
COc1cccc(C(=O)Nc2cccc(NC(=O)c3ccccc3Cl)c2)c1	i	?	-1%	i	-13	?
COc1ccc2c(c1)c(=O)oc1cc(OCC(=O)NC3CCCCC3)ccc12	?	i	0%	i	1	16µM*
CCOc1ccccc1Oc1c(C)oc2cc(OC(=O)c3ccc4c(c3)OCO4)ccc2c1=O	.	.	.	.	1	.
CC(C)c1ccc(Nc2ncnc3c2nc2n3CCCC2)cc1	i	i	.	-34%	1	14µM*
CCCNC(=O)NC(=O)CSc1cccc(C(F)(F)F)c1	i	i	4%	-21%	0	18µM*
Cc1cc(Br)ccc1NC(=O)Cn1nc(-c2cccs2)oc1=O	.	.	.	.	19	.
COc1ccc(-c2cc(-c3ccccc3)nc(NC(=O)CN3CCCCCC3)n2)cc1	.	.	.	.	-20	.
COc1cccc(NC(=O)N2CCc3nc(NCc4cccc(Oc5ccccc5)c4)ncc3C2)c1	i	?	?	-87%	3	21%
O=C(N/N=C/c1cccc(F)c1)NC1CCCCC1	i	i	14%	-34%	-18	13µM*
COc1ccc(OC)c(C(=O)c2ccc([N+](=O)[O-])cc2)c1	i	i	12%	i	3	-20%
CNCCCOc1ccc(Cl)cc1C(C)(C)C	i	i	-10%	i	-7	-14%
COc1cc2nc(-c3ccc(C)cc3)oc(=O)c2cc1OC	.	.	.	.	-30*	.
COc1c(S(=O)(=O)N2CCN(C(=O)c3ccco3)CC2)ccc(Cl)c1Cl	i	i	17%	4%	-2	13µM*
Nc1cc2c(cc1Cl)-c1ccc(Cl)cc1C2	i	i	-1%	i	-5	25µM*
O=C(CSc1c2c(nc3ccc(Cl)cc13)CCCC2)N1CCN(c2ccc(Cl)cc2)CC1	i	?	.	i	4	18µM*
O=C1c2ccccc2C(=O)N1c1ccncc1	.	.	.	.	-2	.
SMILES	Abeta yeast res	FUS yeast rescue	aSyn yeast inh	PTHR1 agonist	LDHA inh	TDP-43 yeast inh
C[C@@H]1CN([C@H](C)CO)C(=O)c2cc(/C=C/c3ccccc3)cnc2O[C@H]1CN(C)C(=O)NC1CCCCC1	i	i	2%	-24%	-4	12%
Cc1nn(CC(=O)Nc2ccc3c(c2)OCCO3)c(C)c1[N+](=O)[O-]	i	i	3%	i	0	6.3µM*
c1ccc(-c2c(-c3ccccc3)n(Cc3ccco3)c3ncnc(NCCCn4ccnc4)c23)cc1	i	i	?	-17%[57.5 µM]	1	?
COc1ccc(C(=O)NCCc2ccccc2)cc1OC	i	i	-2%	-17%	-1	13%
O=C(c1ccc2nc(N3CCOCC3)sc2c1)N1CCN(C(=O)c2ccco2)CC1	i	i	4%	-37%	-2	23%
CCN(c1ccccc1)S(=O)(=O)c1ccc(OC)c(NC(=O)CN(C)C)c1	.	i	-3%	21%	-32*	-7%
COc1ccc(C)cc1NC(=O)C(=O)NCCc1csc2nc(-c3ccccc3C)nn12	.	.	.	.	-10	.
Cc1ccc(OCc2nc(C#N)c(NCc3ccccc3Cl)o2)cc1	.	.	.	.	9	.
Cc1cc(NC(=O)c2ccc(C#N)cc2)n(-c2ccccn2)n1	?	i	-12%	2%	-4	-11%
COc1ccc(OCCNc2cc(N3CCOCC3)ccc2[N+](=O)[O-])cc1	i	i	6%	-15%[57.5 µM]	3	?
O=C(CSc1ccc2nnc(-c3cccnc3)n2n1)Nc1ccc(F)cc1	i	i	2%	i	-3	1%
CCCOc1ccc(-c2nc(C#N)c(NCCN(C)C)o2)cc1	.	.	.	.	-32*	.
C/C(=C\C(=S)Nc1ccccc1)Nc1ccc2ccccc2c1	i	i	-2%	i	18	13µM*
O=C(O)C1C2C=CC(CC2)C1C(=O)O (stereo not given)	?	?	9%	i	-10	20µM*
Cn1ncc(Cl)c1C(=O)NC1C2CC3CC(C2)CC1C3 (stereo not given)	i	i	8%	-7%	-8	?
C=C(C)Cn1c(SCC(=O)Nc2ccccc2)nc2c1c(=O)[nH]c(=O)n2C	.	.	.	.	4	.
COc1ccc2[nH]c3c(c2c1)CCN1C(=O)C(CC(=O)NCC24CC5CC(CC(C5)C2)C4)C[C@H](C(=O)N(C(C)C)C(C)C)[C@@]31C (stereo not given in full)	i	?	-15%	-18%	4	11µM*
Cc1ccc(N2C(=O)N(Cc3ncc(-c4ccccc4)o3)C(=O)C2C)cc1 (stereo not given)	.	.	.	.	-4	.
